HIF act – HIF pathway transcriptional activators, primary screen, cell-based, U2OS HRE-luciferase, luminescence; U2OS HRE-luciferase reporter; normalized: DMSO 0%, desferrioxamine 100%; activation, % at 7.5 µM (by protocol); hit rate 0.32% among 300,000;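 active = mean activation of at least 10% of the iron chelator positive control signal, with at least half of replicates also reaching 10%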
HSP90 refold inh – HSP90 inhibitors, primary screen, cell lysate, luminescence; Heat shock protein HSP 90 (rabbit reticulocyte lysate; luciferase refolding); Rabbit reticulocyte lysate, luciferase refolding luminescence, 3 h; inhibition, % at 5.6 µM; hit rate 0.91% among 290,000;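 active = inhibition above the screen-wide mean plus 3 SD, computed separately per campaign, cut at about 16% in these data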;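 note: 0% = DMSO wells and 100% = 60 µM geldanamycin wells; inhibitors lower the luminescence because luciferase stays unfolded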
ARNT TACC3 PPI – disruptors of ARNT/TACC3 protein interaction, primary screen, biochemical, AlphaScreen, single concentration; hit rate 0.66% among 390,000; AlphaScreen His-ARNT PAS-B/GST-TACC3 binding, luminescence; TACC3 fragment carries E629A point mutation; inhibition, % at 9.99 µM; AID 623870, 2012; Transforming acidic coiled-coil-containing protein 3 (Homo sapiens), Q9Y6A5;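 active = mean inhibition of replicates at least 50% and at least half of replicates each reaching 50%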;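 note: 0% = complete ARNT plus TACC3 wells and 100% = ARNT alone without TACC3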
HSF1 inhib – HSF1 inhibitors in luciferase reporter cells, primary screen, cell-based, NIH3T3, luminescence; NIH3T3-HGL HSE-luciferase, MG132-induced, luminescence 8 h; stronger effect = lower value; activity change, negative = inhibition, % at 7.5 µM (by protocol); hit rate 0.77% among 300,000;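 active = more than half of replicate wells show activity change below -50%, luminescence cut by over half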;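 note: luciferase reports HSF-1 transcriptional activity via heat shock element; 0% = median of DMSO wells and -100% = zero luminescence signal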
HSF-1 act – HSF-1 activators, primary screen, NIH3T3-HGL cells, MG132 stress, luminescence, single point; activation, % at 9 µM; NIH3T3-HGL HSF-1 luciferase reporter, 8 h; 100% = twice DMSO control signal; hit rate 1.7% among 300,000; AID 504408, 2011;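 active = mean replicate activation of at least 50% with a set share of replicates each reaching 50%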;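 note: 0% = median of the neutral control wells and 100% = twice that signal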
* marks the source's active call; other numbers are inactive results. This is a sample that favours compounds with a hit; in the whole collection about 3.1% have one here.

How did O=C(N/N=C/c1ccccn1)c1ccc(N/N=C/c2ccccn2)cc1 do in these assays?
HIF act: 0.9; HSP90 refold inh: 0.9; ARNT TACC3 PPI: -13.6; HSF1 inhib: 15.4; HSF-1 act: 42.3

What do the screens show for `CN1CCN(C(c2ccc(F)cc2)c2ccc3cccnc3c2O)CC1` (stereo not given)?
ARNT TACC3 PPI: 8.4

How did COc1cc(C(=O)Oc2c(OC)cc(C(=S)N3CCOCC3)cc2OC)cc(OC)c1OC do in these assays?
HIF act: 0.7; HSP90 refold inh: -2.9; ARNT TACC3 PPI: 11.0; HSF1 inhib: -1.2; HSF-1 act: -5.9

How did Cc1nn(-c2ccccc2)c(Cl)c1/C=N/Nc1nc2ccccc2n1C do in these assays?
HIF act: 1.5; HSP90 refold inh: -4.4; ARNT TACC3 PPI: 11.9; HSF1 inhib: 29.0; HSF-1 act: 63.1*

What do the screens show for `Cc1ccc(S(=O)(=O)Nc2cc3c4c(c2)CCN4C(=O)CC3)cc1`?
HIF act: -33.0; ARNT TACC3 PPI: 0.1; HSF1 inhib: 35.0; HSF-1 act: 57.5*

Results for CCN(CCCNC(=O)CCc1nc(-c2ccc(OC)cc2)no1)c1cccc(C)c1 ?
HIF act: 143.3*; HSP90 refold inh: 2.3; HSF1 inhib: 39.1; HSF-1 act: 61.6*

How did CCn1c(COc2ccc(Cl)cc2)nnc1SCc1ccc(C#N)cc1 do in these assays?
HIF act: 0.0; HSP90 refold inh: 1.0; ARNT TACC3 PPI: -3.8; HSF1 inhib: -2.4; HSF-1 act: -3.7

What do the screens show for `C=CCNc1nnnc2c1sc1nc(N3CCOCC3)c3c(c12)CCCC3`?
HIF act: -0.6; HSP90 refold inh: -1.2; ARNT TACC3 PPI: 9.7; HSF1 inhib: -68.4*; HSF-1 act: -74.5

How did CCCNC(=O)N(C)C[C@@H]1Oc2ncc(C#C[C@@H](C)O)cc2C(=O)N([C@@H](C)CO)C[C@H]1C do in these assays?
ARNT TACC3 PPI: -0.5

Results for Cc1ccc(NC(=O)Nc2nnc(-c3ccccc3)o2)cc1 ?
HIF act: 1.2; HSP90 refold inh: -3.0; ARNT TACC3 PPI: 21.5; HSF1 inhib: 14.0; HSF-1 act: 21.3

What do the screens show for `O=C(Nc1cccc(F)c1)N1CCCCN2[C@@H](CO)[C@H](c3ccc(C#Cc4cccnc4)cc3)[C@@H]2C1`?
ARNT TACC3 PPI: -0.7

How did COc1ccc(NC(=O)N(C)C[C@@H]2OCCCC[C@@H](C)Oc3ccc(NS(=O)(=O)c4ccc(OC)cc4)cc3C(=O)N([C@@H](C)CO)C[C@H]2C)cc1 do in these assays?
ARNT TACC3 PPI: 24.0*

How did Cc1ccc(NC(=O)c2ccc3nc[nH]c3c2)c(O)c1 do in these assays?
HIF act: 2.5; HSP90 refold inh: -0.7; ARNT TACC3 PPI: 5.3; HSF1 inhib: 17.9; HSF-1 act: 66.4*

What do the screens show for `Cc1ccc(S(=O)(=O)N(C)C[C@@H]2OCCCC[C@H](C)Oc3ccc(NC(=O)NC(C)C)cc3C(=O)N([C@H](C)CO)C[C@H]2C)cc1`?
ARNT TACC3 PPI: -7.2

Results for COc1ccccc1NC(=S)NN=C(C)c1ccccn1 ?
ARNT TACC3 PPI: 64.8*

How did O=C(NCc1ccc(F)cc1)[C@H]1[C@H](CO)[C@H]2Cn3c(cccc3=O)[C@@H]1N2C(=O)c1cnccn1 do in these assays?
ARNT TACC3 PPI: -4.5

Results for CN(C)c1ccc(C(=O)N2CCCC(N3CCN(Cc4ccc5c(c4)OCO5)CC3)C2)cc1 (stereo not given) ?
HIF act: -0.5; HSP90 refold inh: -5.0; ARNT TACC3 PPI: 8.3; HSF1 inhib: -10.4; HSF-1 act: -4.7

Results for CC(C)Oc1cccc(C(=O)NC(=S)Nc2cccc(NC(=O)c3ccccc3Cl)c2)c1 ?
HIF act: 0.6; HSP90 refold inh: -1.4; ARNT TACC3 PPI: 48.6*; HSF1 inhib: 7.2; HSF-1 act: 2.9

Results for COc1ccc(S(=O)(=O)N2C[C@@H](O)COC[C@@H]3O[C@H](CC(=O)NCCN4CCCCC4)CC[C@H]32)cc1 ?
ARNT TACC3 PPI: -4.7

What do the screens show for `COC1(OC)C(/C=C/c2ccc(C)cc2)C(C#N)(C#N)C1(OC)OC` (stereo not given)?
HIF act: 1.3; HSP90 refold inh: 1.5; ARNT TACC3 PPI: 9.7; HSF1 inhib: 51.9; HSF-1 act: 54.8*

What do the screens show for `Cc1ccc(C)c(S(=O)(=O)N2CCN(CC(=O)Nc3ccc4c(c3)OCCO4)CC2)c1`?
HIF act: 0.6; HSP90 refold inh: -0.7; HSF1 inhib: -8.6; HSF-1 act: -4.3

Screening results deposited in PubChem BioAssay by several laboratories.
